Source: article PMC7862700, “An all-to-all approach to the identification of sequence-specific readers for epigenetic DNA modifications on cytosine”

What was measured:
Assay in all cases: DAPPL (digital affinity profiling via proximity ligation, sequencing); 10 mM Tris-HCl pH 7.5, 50 mM NaCl, 1 mM DTT, 4% glycerol, room temperature, 30 min; GST-TFs on glutathione beads, 16-mer random dsDNA library, 0.1% formaldehyde crosslink after washing; high values mean tight binding
FLI1 = target: T1, FLI1 (Homo sapiens, UniProt Q01543 1-452); details: protein: recombinant; tags: N-terminal GST; dsDNA, one strand shown
T1 sequence: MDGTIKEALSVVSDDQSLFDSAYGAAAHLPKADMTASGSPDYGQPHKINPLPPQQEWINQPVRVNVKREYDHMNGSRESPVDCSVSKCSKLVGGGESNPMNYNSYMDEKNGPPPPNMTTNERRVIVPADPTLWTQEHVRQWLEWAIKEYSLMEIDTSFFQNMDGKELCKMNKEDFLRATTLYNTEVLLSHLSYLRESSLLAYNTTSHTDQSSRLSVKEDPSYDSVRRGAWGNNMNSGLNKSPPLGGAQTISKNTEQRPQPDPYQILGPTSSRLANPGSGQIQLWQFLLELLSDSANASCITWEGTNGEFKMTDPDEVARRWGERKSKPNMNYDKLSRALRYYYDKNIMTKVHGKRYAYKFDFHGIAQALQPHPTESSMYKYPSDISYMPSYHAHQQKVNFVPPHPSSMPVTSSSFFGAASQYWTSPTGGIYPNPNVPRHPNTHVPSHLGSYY
How it was run: (§1)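 Pools were built from human transcription factors expressed in yeast as GST fusions, captured on glutathione beads and DNA-barcoded, along with a tag-only sample. Incubation with 200 nmole of a 16-mer random double-stranded DNA library lasted 30 min at room temperature in Tris/NaCl/DTT/glycerol buffer, and was followed by washing, 0.1% formaldehyde crosslinking, proximity ligation, PCR amplification and Illumina NextSeq500 sequencing. Binding signal is the quotient of each hexamer's read frequency for a factor and its frequency for the tag-only sample.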

ELK1 = target: T2, ELK1 (Homo sapiens, UniProt P19419 1-428); details: protein: recombinant; tags: N-terminal GST; dsDNA, one strand shown
T2 sequence: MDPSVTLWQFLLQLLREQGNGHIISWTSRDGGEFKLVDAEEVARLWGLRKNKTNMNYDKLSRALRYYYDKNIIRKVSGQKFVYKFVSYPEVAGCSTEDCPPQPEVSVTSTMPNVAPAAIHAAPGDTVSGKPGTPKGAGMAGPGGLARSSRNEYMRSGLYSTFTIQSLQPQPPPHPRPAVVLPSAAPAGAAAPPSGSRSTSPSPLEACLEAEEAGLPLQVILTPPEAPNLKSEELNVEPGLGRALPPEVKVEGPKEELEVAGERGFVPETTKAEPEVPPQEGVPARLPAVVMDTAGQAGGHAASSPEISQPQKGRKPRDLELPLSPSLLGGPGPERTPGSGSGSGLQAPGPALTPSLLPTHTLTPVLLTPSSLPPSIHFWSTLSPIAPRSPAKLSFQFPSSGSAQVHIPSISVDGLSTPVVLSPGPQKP
How it was run: as §1

GABPA = target: T3, GABPA (Homo sapiens, UniProt Q06546 1-454); details: protein: recombinant; tags: N-terminal GST; dsDNA, one strand shown
T3 sequence: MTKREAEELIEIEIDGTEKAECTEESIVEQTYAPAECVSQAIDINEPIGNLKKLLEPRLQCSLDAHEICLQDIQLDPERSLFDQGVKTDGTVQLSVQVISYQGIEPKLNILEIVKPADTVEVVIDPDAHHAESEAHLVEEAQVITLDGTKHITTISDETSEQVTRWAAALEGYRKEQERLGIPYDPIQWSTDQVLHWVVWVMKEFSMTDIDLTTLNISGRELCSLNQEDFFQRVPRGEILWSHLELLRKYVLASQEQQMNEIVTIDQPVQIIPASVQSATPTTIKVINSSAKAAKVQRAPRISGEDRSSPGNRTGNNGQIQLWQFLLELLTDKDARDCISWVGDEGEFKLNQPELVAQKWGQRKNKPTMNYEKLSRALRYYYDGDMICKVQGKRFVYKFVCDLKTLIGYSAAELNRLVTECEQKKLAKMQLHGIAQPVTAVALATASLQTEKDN
How it was run: as §1

ERG = target: T4, ERG (Homo sapiens, UniProt P11308 1-479); details: protein: recombinant; tags: N-terminal GST; dsDNA, one strand shown
T4 sequence: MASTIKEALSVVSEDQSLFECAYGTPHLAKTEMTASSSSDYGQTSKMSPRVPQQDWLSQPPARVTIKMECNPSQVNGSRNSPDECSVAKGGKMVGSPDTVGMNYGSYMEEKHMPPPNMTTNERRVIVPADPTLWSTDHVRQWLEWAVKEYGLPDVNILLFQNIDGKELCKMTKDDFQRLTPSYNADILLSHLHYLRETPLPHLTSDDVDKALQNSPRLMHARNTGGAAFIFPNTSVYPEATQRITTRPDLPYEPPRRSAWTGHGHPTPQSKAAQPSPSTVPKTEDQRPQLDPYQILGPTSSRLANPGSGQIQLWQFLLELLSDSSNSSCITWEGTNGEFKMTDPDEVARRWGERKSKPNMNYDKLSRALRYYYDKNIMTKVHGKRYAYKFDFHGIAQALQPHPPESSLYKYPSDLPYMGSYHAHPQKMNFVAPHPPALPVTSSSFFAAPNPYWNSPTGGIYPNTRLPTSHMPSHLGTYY
How it was run: as §1

ELF1 = ELF1 (Homo sapiens, UniProt P32519 1-619); details: protein: recombinant; tags: N-terminal GST; dsDNA, one strand shown
Chain of ELF1 (P32519 whole entry): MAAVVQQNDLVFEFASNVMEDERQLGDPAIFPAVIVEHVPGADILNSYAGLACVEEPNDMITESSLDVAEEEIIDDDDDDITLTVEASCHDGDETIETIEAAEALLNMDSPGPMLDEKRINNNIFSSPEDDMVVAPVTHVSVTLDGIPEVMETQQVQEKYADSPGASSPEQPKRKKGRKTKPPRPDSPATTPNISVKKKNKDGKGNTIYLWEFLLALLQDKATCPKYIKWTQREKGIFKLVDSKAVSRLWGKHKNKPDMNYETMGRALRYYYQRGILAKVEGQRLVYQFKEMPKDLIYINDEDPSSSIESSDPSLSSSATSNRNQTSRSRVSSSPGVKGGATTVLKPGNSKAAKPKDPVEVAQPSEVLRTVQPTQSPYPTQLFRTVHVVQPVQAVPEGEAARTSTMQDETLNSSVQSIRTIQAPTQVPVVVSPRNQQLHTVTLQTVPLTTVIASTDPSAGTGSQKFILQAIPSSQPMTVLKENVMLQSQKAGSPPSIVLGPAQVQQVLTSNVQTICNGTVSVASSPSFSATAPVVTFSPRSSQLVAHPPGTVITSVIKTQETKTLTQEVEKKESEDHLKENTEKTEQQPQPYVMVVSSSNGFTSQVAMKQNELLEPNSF
How it was run: as §1

EHF = target: T5, EHF (Homo sapiens, UniProt Q9NZC4 1-300); details: protein: recombinant; tags: N-terminal GST; dsDNA, one strand shown
T5 sequence: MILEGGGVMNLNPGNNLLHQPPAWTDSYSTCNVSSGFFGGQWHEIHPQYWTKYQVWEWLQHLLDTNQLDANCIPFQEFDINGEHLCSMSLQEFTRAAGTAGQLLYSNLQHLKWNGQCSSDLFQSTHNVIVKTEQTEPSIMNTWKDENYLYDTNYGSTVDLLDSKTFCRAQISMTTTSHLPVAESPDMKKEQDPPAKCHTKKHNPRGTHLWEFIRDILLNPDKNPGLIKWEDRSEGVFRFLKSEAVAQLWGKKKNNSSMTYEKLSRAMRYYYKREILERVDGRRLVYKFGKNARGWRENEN
How it was run: as §1

SPI1 = SPI1 (Homo sapiens, UniProt P17947 1-270); details: protein: recombinant; tags: N-terminal GST; dsDNA, one strand shown
How it was run: as §1

SPIB = SPIB (Homo sapiens, UniProt Q01892 1-262); details: protein: recombinant; tags: N-terminal GST; dsDNA, one strand shown
Chain of SPIB (Q01892 whole entry): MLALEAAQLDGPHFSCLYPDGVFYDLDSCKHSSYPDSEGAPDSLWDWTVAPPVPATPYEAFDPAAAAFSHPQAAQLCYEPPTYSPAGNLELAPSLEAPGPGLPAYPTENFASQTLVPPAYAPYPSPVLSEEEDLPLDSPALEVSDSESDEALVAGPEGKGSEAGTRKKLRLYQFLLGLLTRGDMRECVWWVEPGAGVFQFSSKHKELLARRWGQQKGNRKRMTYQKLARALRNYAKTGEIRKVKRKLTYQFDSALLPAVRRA
How it was run: as §1

ELK3 = target: T6, ELK3 (Homo sapiens, UniProt P41970 1-407); details: protein: recombinant; tags: N-terminal GST; dsDNA, one strand shown
T6 sequence: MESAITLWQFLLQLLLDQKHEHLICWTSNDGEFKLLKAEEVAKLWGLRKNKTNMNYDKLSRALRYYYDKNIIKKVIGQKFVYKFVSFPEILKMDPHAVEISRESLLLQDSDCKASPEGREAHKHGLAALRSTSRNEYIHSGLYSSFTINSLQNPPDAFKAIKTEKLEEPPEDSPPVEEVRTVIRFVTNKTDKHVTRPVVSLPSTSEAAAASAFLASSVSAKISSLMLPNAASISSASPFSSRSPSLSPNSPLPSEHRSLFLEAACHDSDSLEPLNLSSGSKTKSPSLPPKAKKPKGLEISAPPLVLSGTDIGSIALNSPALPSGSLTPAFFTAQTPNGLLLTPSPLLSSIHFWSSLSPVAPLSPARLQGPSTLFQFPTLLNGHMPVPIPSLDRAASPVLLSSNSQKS
How it was run: as §1

FEV = target: T7, FEV (Homo sapiens, UniProt Q99581 1-238); details: protein: recombinant; tags: N-terminal GST; dsDNA, one strand shown
T7 sequence: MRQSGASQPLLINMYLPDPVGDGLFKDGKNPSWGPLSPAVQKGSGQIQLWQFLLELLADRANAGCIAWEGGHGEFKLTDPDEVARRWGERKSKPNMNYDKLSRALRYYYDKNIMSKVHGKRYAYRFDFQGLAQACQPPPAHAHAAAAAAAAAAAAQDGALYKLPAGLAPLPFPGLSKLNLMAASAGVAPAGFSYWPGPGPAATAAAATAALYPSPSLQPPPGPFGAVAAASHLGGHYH
How it was run: as §1

ETV5 = ETV5 (Homo sapiens, UniProt P41161 1-510); details: protein: recombinant; tags: N-terminal GST; dsDNA, one strand shown
Chain of ETV5 (P41161 whole entry): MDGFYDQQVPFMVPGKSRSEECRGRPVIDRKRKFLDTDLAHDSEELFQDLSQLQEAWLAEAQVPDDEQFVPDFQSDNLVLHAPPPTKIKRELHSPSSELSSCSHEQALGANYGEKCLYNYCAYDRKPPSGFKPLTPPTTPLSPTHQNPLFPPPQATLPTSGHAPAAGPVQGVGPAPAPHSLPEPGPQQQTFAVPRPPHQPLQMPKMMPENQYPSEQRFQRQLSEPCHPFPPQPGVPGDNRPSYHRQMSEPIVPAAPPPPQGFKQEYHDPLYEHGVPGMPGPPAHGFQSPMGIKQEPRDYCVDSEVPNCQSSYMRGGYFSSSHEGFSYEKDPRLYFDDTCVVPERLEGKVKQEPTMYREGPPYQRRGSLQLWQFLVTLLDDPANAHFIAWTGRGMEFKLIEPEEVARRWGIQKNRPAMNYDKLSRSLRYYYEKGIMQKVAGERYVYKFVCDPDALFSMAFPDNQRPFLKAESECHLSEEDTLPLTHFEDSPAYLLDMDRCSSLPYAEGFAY
How it was run: as §1

HSF1 = HSF1 (Homo sapiens, UniProt Q00613 1-529); details: protein: recombinant; tags: N-terminal GST; chain copies: 3; dsDNA, one strand shown
Chain of HSF1 (Q00613 whole entry): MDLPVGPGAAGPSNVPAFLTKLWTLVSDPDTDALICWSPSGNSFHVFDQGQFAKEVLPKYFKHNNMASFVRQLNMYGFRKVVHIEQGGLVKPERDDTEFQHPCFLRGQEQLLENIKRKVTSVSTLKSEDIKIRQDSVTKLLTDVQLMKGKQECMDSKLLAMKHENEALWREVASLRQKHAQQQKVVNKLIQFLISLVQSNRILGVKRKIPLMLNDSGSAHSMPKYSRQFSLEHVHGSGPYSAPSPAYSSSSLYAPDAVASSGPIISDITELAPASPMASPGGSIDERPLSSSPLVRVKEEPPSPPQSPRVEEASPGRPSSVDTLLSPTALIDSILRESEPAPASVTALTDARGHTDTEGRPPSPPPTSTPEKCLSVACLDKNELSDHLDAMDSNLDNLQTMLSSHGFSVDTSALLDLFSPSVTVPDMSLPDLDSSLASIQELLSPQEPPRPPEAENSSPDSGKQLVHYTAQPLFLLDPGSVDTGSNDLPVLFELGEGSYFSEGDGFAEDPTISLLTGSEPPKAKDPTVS
How it was run: as §1

SPIC = target: T8, SPIC (Homo sapiens, UniProt Q8N5J4 1-248); details: protein: recombinant; tags: N-terminal GST; dsDNA, one strand shown
T8 sequence: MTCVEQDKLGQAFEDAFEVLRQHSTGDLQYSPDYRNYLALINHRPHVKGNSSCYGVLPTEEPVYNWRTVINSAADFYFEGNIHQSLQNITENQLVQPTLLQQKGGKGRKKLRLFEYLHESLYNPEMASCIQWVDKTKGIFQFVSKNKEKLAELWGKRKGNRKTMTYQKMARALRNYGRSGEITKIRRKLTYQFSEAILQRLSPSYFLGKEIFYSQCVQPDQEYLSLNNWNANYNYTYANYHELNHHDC
How it was run: as §1

ELF4 = ELF4 (Homo sapiens, UniProt Q99607 1-663); details: protein: recombinant; tags: N-terminal GST; dsDNA, one strand shown
Chain of ELF4 (Q99607 whole entry): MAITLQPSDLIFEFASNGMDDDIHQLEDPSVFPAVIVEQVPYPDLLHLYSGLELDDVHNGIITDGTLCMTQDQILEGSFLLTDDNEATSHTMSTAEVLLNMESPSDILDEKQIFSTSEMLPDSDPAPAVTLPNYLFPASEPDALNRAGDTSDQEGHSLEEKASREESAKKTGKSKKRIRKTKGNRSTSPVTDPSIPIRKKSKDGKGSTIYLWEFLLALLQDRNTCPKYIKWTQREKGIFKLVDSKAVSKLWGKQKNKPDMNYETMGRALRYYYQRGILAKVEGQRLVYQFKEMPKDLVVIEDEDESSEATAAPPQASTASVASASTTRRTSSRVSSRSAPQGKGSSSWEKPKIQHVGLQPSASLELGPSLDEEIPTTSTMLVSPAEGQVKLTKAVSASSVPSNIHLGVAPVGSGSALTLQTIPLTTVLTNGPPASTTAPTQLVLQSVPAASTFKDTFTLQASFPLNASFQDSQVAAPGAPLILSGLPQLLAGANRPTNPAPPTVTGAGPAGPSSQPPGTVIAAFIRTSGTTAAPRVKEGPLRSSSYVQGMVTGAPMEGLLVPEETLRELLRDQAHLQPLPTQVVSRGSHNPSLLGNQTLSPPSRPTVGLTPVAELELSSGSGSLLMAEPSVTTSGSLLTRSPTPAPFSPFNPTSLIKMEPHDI
How it was run: as §1

ELK4 = target: T9, ELK4 (Homo sapiens, UniProt P28324-2 1-405); details: protein: recombinant; tags: N-terminal GST; dsDNA, one strand shown
T9 sequence: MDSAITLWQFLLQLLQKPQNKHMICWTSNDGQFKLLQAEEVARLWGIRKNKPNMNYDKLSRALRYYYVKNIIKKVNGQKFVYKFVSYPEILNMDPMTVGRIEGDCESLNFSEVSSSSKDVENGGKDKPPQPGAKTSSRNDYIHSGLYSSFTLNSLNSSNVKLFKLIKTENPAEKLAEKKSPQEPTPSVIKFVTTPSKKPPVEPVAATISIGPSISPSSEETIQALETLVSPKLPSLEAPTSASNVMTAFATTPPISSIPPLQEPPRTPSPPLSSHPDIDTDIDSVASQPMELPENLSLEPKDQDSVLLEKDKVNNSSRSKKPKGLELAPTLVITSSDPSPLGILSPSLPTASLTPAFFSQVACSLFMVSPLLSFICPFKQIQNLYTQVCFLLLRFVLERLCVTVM
How it was run: as §1

ETV2 = target: T10, ETV2 (Homo sapiens, UniProt O00321 1-342); details: protein: recombinant; tags: N-terminal GST; dsDNA, one strand shown
T10 sequence: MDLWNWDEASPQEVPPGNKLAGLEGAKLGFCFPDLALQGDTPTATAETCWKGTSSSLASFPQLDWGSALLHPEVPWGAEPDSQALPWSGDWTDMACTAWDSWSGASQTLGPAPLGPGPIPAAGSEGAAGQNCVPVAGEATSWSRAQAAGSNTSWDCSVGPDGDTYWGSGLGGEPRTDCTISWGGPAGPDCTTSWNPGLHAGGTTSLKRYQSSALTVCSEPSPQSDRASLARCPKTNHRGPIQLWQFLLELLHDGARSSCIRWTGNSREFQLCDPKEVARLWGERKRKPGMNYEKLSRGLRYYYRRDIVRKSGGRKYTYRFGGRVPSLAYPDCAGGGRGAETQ
How it was run: as §1

ELF3 = target: T11, ELF3 (Homo sapiens, UniProt P78545 1-371); details: protein: recombinant; tags: N-terminal GST; dsDNA, one strand shown
T11 sequence: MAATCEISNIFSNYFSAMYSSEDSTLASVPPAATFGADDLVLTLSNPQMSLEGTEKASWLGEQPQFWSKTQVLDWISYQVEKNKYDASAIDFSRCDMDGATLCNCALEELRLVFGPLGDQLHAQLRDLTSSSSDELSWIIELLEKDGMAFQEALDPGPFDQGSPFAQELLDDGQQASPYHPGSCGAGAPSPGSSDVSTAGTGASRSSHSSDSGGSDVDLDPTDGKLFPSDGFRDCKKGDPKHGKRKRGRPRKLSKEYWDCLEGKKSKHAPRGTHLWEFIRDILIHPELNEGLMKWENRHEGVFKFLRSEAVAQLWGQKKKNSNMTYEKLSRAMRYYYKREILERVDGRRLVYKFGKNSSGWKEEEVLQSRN
How it was run: as §1

CRX = CRX (Homo sapiens, UniProt O43186 1-299); details: protein: recombinant; tags: N-terminal GST; dsDNA, one strand shown
Chain of CRX (O43186 whole entry): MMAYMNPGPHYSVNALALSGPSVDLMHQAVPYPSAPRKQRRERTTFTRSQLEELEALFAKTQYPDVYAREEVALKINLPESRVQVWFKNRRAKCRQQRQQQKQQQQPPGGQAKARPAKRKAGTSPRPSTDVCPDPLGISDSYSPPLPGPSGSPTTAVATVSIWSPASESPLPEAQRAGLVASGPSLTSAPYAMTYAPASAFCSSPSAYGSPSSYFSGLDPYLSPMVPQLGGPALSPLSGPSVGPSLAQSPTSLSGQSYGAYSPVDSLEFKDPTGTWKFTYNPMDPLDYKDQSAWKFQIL
How it was run: as §1

ETV1 = ETV1 (Homo sapiens, UniProt P50549 1-477); details: protein: recombinant; tags: N-terminal GST; dsDNA, one strand shown
Chain of ETV1 (P50549 whole entry): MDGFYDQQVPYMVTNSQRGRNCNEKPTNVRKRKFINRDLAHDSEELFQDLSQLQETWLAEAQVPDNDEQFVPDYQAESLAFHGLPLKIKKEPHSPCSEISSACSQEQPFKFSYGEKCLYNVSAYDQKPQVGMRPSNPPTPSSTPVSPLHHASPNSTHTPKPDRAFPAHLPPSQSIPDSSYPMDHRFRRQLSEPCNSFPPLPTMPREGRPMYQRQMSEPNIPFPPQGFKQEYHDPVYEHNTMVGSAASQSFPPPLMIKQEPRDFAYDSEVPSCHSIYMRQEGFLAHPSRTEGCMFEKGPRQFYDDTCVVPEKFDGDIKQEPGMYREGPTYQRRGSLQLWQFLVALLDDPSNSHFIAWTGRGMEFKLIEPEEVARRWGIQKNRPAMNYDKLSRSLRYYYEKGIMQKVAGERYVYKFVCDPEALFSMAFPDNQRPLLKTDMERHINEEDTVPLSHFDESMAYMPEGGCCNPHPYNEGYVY
How it was run: as §1

Sequence: GACTTT
- binding signal (FLI1): 1.04 fold enrichment (6-mer frequency, TF over GST control)
- binding signal (ELK1): 1.18 fold enrichment (6-mer frequency, TF over GST control)
- binding signal (GABPA): 1.17 fold enrichment (6-mer frequency, TF over GST control)
- binding signal (ERG): 1.16 fold enrichment (6-mer frequency, TF over GST control)
- binding signal (ELF1): 1.12 fold enrichment (6-mer frequency, TF over GST control)
- binding signal (EHF): 1.07 fold enrichment (6-mer frequency, TF over GST control)
- binding signal (SPI1): 1.23 fold enrichment (6-mer frequency, TF over GST control)
- binding signal (SPIB): 1.12 fold enrichment (6-mer frequency, TF over GST control)
- binding signal (ELK3): 1.12 fold enrichment (6-mer frequency, TF over GST control)
- binding signal (FEV): 1.14 fold enrichment (6-mer frequency, TF over GST control)
- binding signal (ETV5): 1.22 fold enrichment (6-mer frequency, TF over GST control)
- binding signal (HSF1): 1.4 fold enrichment (6-mer frequency, TF over GST control)
- binding signal (SPIC): 1.21 fold enrichment (6-mer frequency, TF over GST control)
- binding signal (ELF4): 1.22 fold enrichment (6-mer frequency, TF over GST control)
- binding signal (ELK4): 1.17 fold enrichment (6-mer frequency, TF over GST control)
- binding signal (ETV2): 1.1 fold enrichment (6-mer frequency, TF over GST control)
- binding signal (ELF3): 1.1 fold enrichment (6-mer frequency, TF over GST control)
- binding signal (CRX): 1.37 fold enrichment (6-mer frequency, TF over GST control)
- binding signal (ETV1): 1.24 fold enrichment (6-mer frequency, TF over GST control)
